{"source": "PubChem BioAssay (EPA / NIEHS)", "key": {"[1]": {"test": "APR_HepG2_StressKinase_1hr: Apredica 1-hour HepG2 Assay for Stress Kinase (AID 2282906)", "conditions": "HepG2 stress kinase (phospho-c-Jun) imaging, actives raise or lower the signal", "how_it_was_run": "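High-content imaging of phospho-c-Jun immunostaining (with Hoechst nuclear identification) after a 1 h exposure of HepG2 cells to 10 concentrations from 0.39 to 200 uM, final DMSO 0.5%. Fitted bidirectionally against DMSO.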"}, "[2]": {"test": "APR_HepG2_NuclearSize_24hr: Apredica 24-hour HepG2 Assay for Nuclear Size (AID 2282907)", "conditions": "high-content imaging, actives raise or lower the signal", "how_it_was_run": "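Nuclear size from Hoechst 33342-stained, formaldehyde-fixed HepG2 nuclei imaged by high-content microscopy, after 24 h dosing at ten concentrations from 0.39 to 200 uM in 0.5% DMSO; gain or loss relative to DMSO baseline.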"}, "[3]": {"test": "APR_HepG2_CellLoss_24hr: Apredica 24-hour HepG2 Assay for Cell Loss (AID 2282908)", "conditions": "high-content imaging", "how_it_was_run": "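Nuclei stained with Hoechst 33342 after formaldehyde fixation (3.7%) were imaged at 20x to count cells. Exposure lasted 24 hr, at ten concentrations from 0.39 to 200 uM in duplicate, with 0.5% v/v DMSO. Fit bidirectional, relative to DMSO.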"}, "[4]": {"test": "APR_HepG2_MicrotubuleCSK_24hr: Apredica 24-hour HepG2 Assay for Microtubule CSK Stabilty (AID 2282909)", "conditions": "HepG2 microtubule cytoskeleton imaging, actives raise or lower the signal", "how_it_was_run": "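Fixed HepG2 cells were stained for alpha-tubulin and imaged after 24 hr exposure to ten concentrations spanning 0.39–200 uM in 0.5% DMSO. Signal change was fitted in both directions relative to DMSO; taxol was the positive control.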"}, "[5]": {"test": "APR_HepG2_MitoticArrest_24hr: Apredica 24-hour HepG2 Assay for Mitotic Arrest (AID 2282910)", "conditions": "high-content imaging, actives raise or lower the signal", "how_it_was_run": "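Treatment lasted 24 hr in the human HepG2 line at 0.39–200 uM, solvent held at 0.5% DMSO. Fixed cells were stained with Hoechst 33342 and anti-phospho-histone H3, imaged at 20x, and analysed by gain- or loss-of-signal fitting against DMSO.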"}, "[6]": {"test": "APR_HepG2_MitoMembPot_24hr: Apredica 24-hour HepG2 Assay for Mitochondrial Membrane Potential (AID 2282911)", "conditions": "imaging, actives raise or lower the signal", "how_it_was_run": "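Cells are dosed for 24 hr across 0.39 to 200 uM with solvent held at 0.5% DMSO. They are then stained with 250 nM MitoTracker Red CMXRos for 30 min, fixed in 3.7% formaldehyde and imaged.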"}, "[7]": {"test": "APR_HepG2_MitoMass_24hr: Apredica 24-hour HepG2 Assay for Mitochondrial Mass (AID 2282912)", "conditions": "high-content imaging, actives raise or lower the signal", "how_it_was_run": "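Endpoint is MitoTracker Red CMXRos (250 nM, 30 min, pre-fixation) intensity from 20x high-content imaging, nuclei located by Hoechst. Human HepG2 cells received ten concentrations from 0.39 to 200 uM in 0.5% DMSO for 24 hr, duplicate wells. Bidirectional fit relative to DMSO.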"}, "[8]": {"test": "APR_HepG2_CellCycleArrest_72hr: Apredica 72-hour HepG2 Assay for Cell Cycle Arrest (AID 2282914)", "conditions": "high-content imaging, actives raise or lower the signal", "how_it_was_run": "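Read-out is Hoechst-stained nuclear DNA content measured by automated fluorescence imaging (20x, six images per well), fitted in both directions relative to DMSO. Human HepG2 liver cells received 0.39–200 uM compound for 72 hr at 0.5% v/v DMSO.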"}, "[9]": {"test": "APR_HepG2_CellLoss_72hr: Apredica 72-hour HepG2 Assay for Cell Loss (AID 2282915)", "conditions": "high-content imaging", "how_it_was_run": "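HepG2 cells were exposed for 72 hr to compounds at 0.39–200 uM (ten concentrations, duplicate) in 0.5% v/v final DMSO. Nuclei were stained with Hoechst 33342 after 3.7% formaldehyde fixation, imaged at 20x, and counted; fits bidirectional versus DMSO.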"}, "[10]": {"test": "APR_HepG2_P-H2AX_72hr: Apredica 72-hour HepG2 Assay for H2AX Phosphorylation (AID 2282916);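 further: phospho-histone H2A.x immunostain intensity per cell marking DNA damage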", "conditions": "imaging, actives raise or lower the signal", "how_it_was_run": "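Phospho-histone H2A.x immunofluorescence, multiplexed with Hoechst and c-Jun, quantified by high-content imaging. Compounds applied to HepG2 for 72 h across ten concentrations (0.39–200 uM, 0.5% DMSO), in duplicate; DMSO baseline.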"}, "[11]": {"test": "APR_HepG2_MitoMembPot_72hr: Apredica 72-hour HepG2 Assay for Mitochondrial Membrane Potential (AID 2282917)", "conditions": "imaging, actives raise or lower the signal", "how_it_was_run": "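HepG2 cells exposed 72 h to compounds at 0.39–200 uM (0.5% v/v DMSO, duplicates); MitoTracker Red CMXRos 250 nM loaded 30 min before 3.7% formaldehyde fixation, imaged by HCS fluorescence. Bidirectional fit versus DMSO.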"}, "[12]": {"test": "APR_HepG2_MitoticArrest_72hr: Apredica 72-hour HepG2 Assay for Mitotic Arrest (AID 2282918)", "conditions": "high-content imaging, actives raise or lower the signal", "how_it_was_run": "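Read-out is phospho-histone H3 immunofluorescence with Hoechst nuclear segmentation, imaged at 20x. Human HepG2 liver cells received ten concentrations (0.39–200 uM, final DMSO 0.5% v/v) for 72 hr before fixation. Gain or loss of signal was fitted relative to DMSO.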"}, "[13]": {"test": "APR_HepG2_MicrotubuleCSK_72hr: Apredica 72-hour HepG2 Assay for Microtubule CSK Stabilty (AID 2282919)", "conditions": "HepG2 microtubule cytoskeleton, high-content imaging, actives raise or lower the signal", "how_it_was_run": "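Ten-point dosing (0.39–200 uM, 0.5% DMSO) of HepG2 for 72 hr, with taxol as the cytoskeletal positive control. The cells were formaldehyde-fixed and then stained with alpha-tubulin/Cy5 and Hoechst. Imaging at 20x used a −2 um Z offset for tubulin.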"}, "[14]": {"test": "APR_HepG2_P-H2AX_24hr: Apredica 24-hour HepG2 Assay for H2AX Phosphorylation (AID 2282920)", "conditions": "high-content imaging, actives raise or lower the signal", "how_it_was_run": "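HepG2, 24 hr, cpd 0.39–200 uM (10 conc, duplicate), DMSO 0.5% v/v final. Fix 3.7% formaldehyde, Triton X-100 permeabilize, anti-phospho-H2A.x 1:200 + Hoechst 2 ug/mL. Imaged, bidirectional fit vs DMSO.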"}, "[15]": {"test": "APR_HepG2_StressKinase_72hr: Apredica 72-hour HepG2 Assay for Stress Kinase (AID 2282921)", "conditions": "HepG2 stress kinase (phospho-c-Jun) imaging, actives raise or lower the signal", "how_it_was_run": "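Stress kinase signal is phospho-c-Jun immunofluorescence (1:500 primary, Cy3 secondary) in fixed, permeabilized human HepG2 cells imaged at 20x. Exposure lasted 72 hr over ten concentrations from 0.39 to 200 uM, 0.5% DMSO, in duplicate. Bidirectional fit versus DMSO.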"}, "[16]": {"test": "APR_HepG2_StressKinase_24hr: Apredica 24-hour HepG2 Assay for Stress Kinase (AID 2282922)", "conditions": "HepG2 stress kinase (phospho-c-Jun) imaging, actives raise or lower the signal", "how_it_was_run": "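After 24 hr compound treatment (up to 200 uM, final DMSO 0.5% v/v), HepG2 cells are fixed and multiplex-labeled; phospho-c-Jun intensity is captured by high-content fluorescence imaging and analyzed relative to DMSO.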"}, "[17]": {"test": "APR_HepG2_MitoMass_72hr: Apredica 72-hour HepG2 Assay for Mitochondrial Mass (AID 2282924)", "conditions": "high-content imaging, actives raise or lower the signal", "how_it_was_run": "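Steps: treat HepG2 72 hr (0.39–200 uM, duplicate wells); load MitoTracker Red CMXRos, 250 nM, 30 min; fix with 3.7% formaldehyde, permeabilise with 0.5% Triton X-100; capture images, nuclei via Hoechst 33342; fit bidirectionally against DMSO.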"}, "[18]": {"test": "APR_HepG2_NuclearSize_72hr: Apredica 72-hour HepG2 Assay for Nuclear Size (AID 2282925)", "conditions": "high-content imaging, actives raise or lower the signal", "how_it_was_run": "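Compounds (0.39–200 uM, final DMSO 0.5%) were applied to HepG2 for 72 hr. Cells were then formaldehyde-fixed, permeabilized and labelled with Hoechst 33342. Nuclear diameter was quantified from six images per well.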"}, "[19]": {"test": "APR_HepG2_p53Act_72hr: Apredica 72-hour HepG2 Assay for p53 Activation (AID 2282923);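 further: average cellular p53 protein immunofluorescence intensity in HepG2 cells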", "conditions": "high-content imaging, actives raise or lower the signal", "how_it_was_run": "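After 72 h with compound (ten points, 0.39 to 200 uM, final DMSO 0.5% v/v), fixed HepG2 cells were labelled with sheep anti-p53 and Hoechst 33342 and imaged; gain or loss versus DMSO scored.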"}}, "note": "Several values for one entry are separate records, joined by “and”; a condition that tells them apart may be missing. Equal entries are not always repeated. The source holds several records for some structures; these can differ, active in one and inactive in another. Activity calls are given as the source filed them. How the source made its calls: active means hit-call score of the fitted dose curve at least 0.9, where 1 is the maximum; inactive means score below 0.9.", "data": [{"smiles": "S=C(S)NCCNC(=S)S.[Mn+2].[S-]C([S-])=NCCN=C([S-])[S-].[Zn+2]", "values": [{"measurement": "outcome", "setting": "[1]", "value": "inactive"}, {"measurement": "outcome", "setting": "[2]", "value": "inactive"}, {"measurement": "AC50", "setting": "[3]", "value": "50.1 µM (active) [middle of 4 runs]"}, {"measurement": "outcome", "setting": "[3]", "value": "inactive"}, {"measurement": "outcome", "setting": "[4]", "value": "inactive"}, {"measurement": "AC50", "setting": "[5]", "value": "55.2 µM (active) and 107 µM (active)"}, {"measurement": "outcome", "setting": "[5]", "value": "inactive"}, {"measurement": "outcome", "setting": "[6]", "value": "inactive"}, {"measurement": "outcome", "setting": "[7]", "value": "inactive"}, {"measurement": "AC50", "setting": "[8]", "value": "53.5 µM (active) and 51.5 µM (active)"}, {"measurement": "outcome", "setting": "[8]", "value": "inactive"}, {"measurement": "AC50", "setting": "[9]", "value": "46.5 µM (active) [middle of 5 runs]"}, {"measurement": "outcome", "setting": "[9]", "value": "inactive"}, {"measurement": "AC50", "setting": "[10]", "value": "50 µM (active) [middle of 6 runs]"}, {"measurement": "outcome", "setting": "[10]", "value": "inactive"}, {"measurement": "outcome", "setting": "[11]", "value": "inactive"}, {"measurement": "AC50", "setting": "[12]", "value": "51.9 µM (active) [middle of 5 runs]"}, {"measurement": "outcome", "setting": "[12]", "value": "inactive"}, {"measurement": "outcome", "setting": "[13]", "value": "inactive"}, {"measurement": "AC50", "setting": "[14]", "value": "50 µM (active) [middle of 7 runs]"}, {"measurement": "AC50", "setting": "[15]", "value": "39.8 µM (active)"}, {"measurement": "outcome", "setting": "[15]", "value": "inactive"}, {"measurement": "AC50", "setting": "[16]", "value": "40.9 µM (active) and 82.9 µM (active)"}, {"measurement": "outcome", "setting": "[16]", "value": "inactive"}, {"measurement": "AC50", "setting": "[17]", "value": "31.4 µM (active) and 52.5 µM (active) and 169 µM (active)"}, {"measurement": "outcome", "setting": "[17]", "value": "inactive"}, {"measurement": "AC50", "setting": "[18]", "value": "80.6 µM (active)"}, {"measurement": "outcome", "setting": "[18]", "value": "inactive"}]}, {"smiles": "COC(=O)c1cccc(C)c1S(=O)(=O)NC(=O)Nc1nc(OCC(F)(F)F)nc(N(C)C)n1", "values": [{"measurement": "outcome", "setting": "[1]", "value": "inactive"}, {"measurement": "outcome", "setting": "[2]", "value": "inactive"}, {"measurement": "outcome", "setting": "[3]", "value": "inactive"}, {"measurement": "outcome", "setting": "[4]", "value": "inactive"}, {"measurement": "outcome", "setting": "[5]", "value": "inactive"}, {"measurement": "outcome", "setting": "[6]", "value": "inactive"}, {"measurement": "outcome", "setting": "[7]", "value": "inactive"}, {"measurement": "outcome", "setting": "[8]", "value": "inactive"}, {"measurement": "outcome", "setting": "[9]", "value": "inactive"}, {"measurement": "outcome", "setting": "[10]", "value": "inactive"}, {"measurement": "AC50", "setting": "[11]", "value": "1.33 µM (active)"}, {"measurement": "outcome", "setting": "[12]", "value": "inactive"}, {"measurement": "outcome", "setting": "[13]", "value": "inactive"}, {"measurement": "outcome", "setting": "[14]", "value": "inactive"}, {"measurement": "outcome", "setting": "[15]", "value": "inactive"}, {"measurement": "outcome", "setting": "[16]", "value": "inactive"}, {"measurement": "outcome", "setting": "[19]", "value": "inactive"}, {"measurement": "outcome", "setting": "[17]", "value": "inactive"}, {"measurement": "outcome", "setting": "[18]", "value": "inactive"}]}]}
